SARS PLP yeast – blocks SARS-CoV papain-like protease in a yeast assay; S. cerevisiae expressing SARS-CoV PLpro, growth rescue; Potency, µM (top dose mostly 32.9 µM), actives largely listed as activators; 330,000 tested, 0.19% active; AID 485353; calls by dose curve; also: nearly all actives have a fitted effect of over 55% in size
Sm TGR block – S. mansoni TGR enzyme inhibition. AID 485364. 360,000 tested, 3% active. purified TGR, DTNB reduction, TNB absorbance 405 nm. Q962Y6. Potency, µM (top dose mostly 114 µM), hits mostly inhibitors; also: nearly all actives have a fitted effect of over 60% in size
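Kinetic colorimetric format: TGR-catalysed, NADPH-driven DTNB reduction monitored via TNB absorbance. Enzyme dispensed at 20 nM; compound exposure 15 min at room temperature before reaction start.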
AmpC detergent – inhibitors of E. coli AmpC beta-lactamase with detergent. AID 485294. Potency, µM (series often up to 114 µM), hits mostly inhibitors. P00811. 370,000 tested, 0.041% active. AmpC hydrolysis of nitrocefin, absorbance 480 nm, 0.01% Triton; also: nearly all actives have a fitted effect of over 25% in size
Target sequence (P00811 whole entry, looked up): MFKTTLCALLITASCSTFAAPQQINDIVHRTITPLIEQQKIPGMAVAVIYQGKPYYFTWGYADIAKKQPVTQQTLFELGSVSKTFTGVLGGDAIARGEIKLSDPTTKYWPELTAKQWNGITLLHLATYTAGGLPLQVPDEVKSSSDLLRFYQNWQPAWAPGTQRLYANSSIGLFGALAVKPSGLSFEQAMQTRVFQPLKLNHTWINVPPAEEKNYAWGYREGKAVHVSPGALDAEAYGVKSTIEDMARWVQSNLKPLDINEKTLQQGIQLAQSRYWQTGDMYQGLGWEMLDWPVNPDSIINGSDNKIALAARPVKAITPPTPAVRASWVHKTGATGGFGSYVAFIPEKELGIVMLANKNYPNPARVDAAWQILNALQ
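20 mM phosphate pH 7.0 + 0.01% (detergent screen) or 0.0001% Triton X-100; 5.3 nM AmpC reagent; cpd preinc 15 min RT; nitrocefin (800 uM stock) to start; A480 q20 s × 4 min; Activity was normalised to no-enzyme and no-compound control wells.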
Pf growth 48h – P. falciparum growth inhibition at 48 hours (one generation) | P. falciparum luciferase growth in erythrocytes, 48 h | Potency, µM (titrated, usually from 28.7 µM), hits mostly inhibitors | 310,000 tested, 5.9% active
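Parasite viability was followed by luminescence of a genomically integrated firefly luciferase. Cultures held 0.1% parasitemia at 2% hematocrit (final), incubated under 5% CO2 at 37 C.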
Pf growth 96h – P. falciparum growth inhibition at 96 hours | P. falciparum luciferase reporter growth, 96 h | Potency, µM (series often up to 28.7 µM), hits mostly inhibitors | 320,000 tested, 6.9% active | AID 504834
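Cell-based qHTS: luciferase-tagged P. falciparum in erythrocytes (2% hematocrit, 0.05% parasitemia final) incubated with compounds for 96 hours, 37 C, 5% CO2; luciferase detection reagent then added and luminescence measured.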
AmpC inh no detg – AmpC beta-lactamase inhibition without detergent; P00811; AmpC nitrocefin hydrolysis, absorbance 480 nm, 0.0001% Triton; Potency, µM (highest dose often 57.1 µM), hits mostly inhibitors; 330,000 tested, 0.52% active; also: nearly all actives have a fitted effect of over 20% in size
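AmpC (5.3 nM in the dispensed reagent) in 20 mM phosphate pH 7.0 with 0.01% (detergent screen) or 0.0001% Triton X-100 was preincubated with compounds for 15 min at room temperature. Nitrocefin was then added from an 800 uM solution, and hydrolysis was followed at 480 nm.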
Hits are given with their value; i = inactive; ? = inconclusive; nt = not tested or not shown; [ ] = another dose, or the depositor's remark. This is a sample that favours compounds with a hit; in the whole collection about 12% have one here. Unless noted, calls follow the shape of the dose curve; as a rule, active = well fitted curve in the direction sought with a large enough effect; inconclusive = small, poorly fitted or top-dose-only effect, or another doubt; inactive = no such curve, though single readings can be large; an effect the other way counts as inactive or inconclusive.

SMILES | SARS PLP yeast | Sm TGR block | AmpC detergent | Pf growth 48h | Pf growth 96h | AmpC inh no detg
N#CC(Cc1cccc(CC(C#N)(c2ccccc2)c2ccccc2)c1)(c1ccccc1)c1ccccc1 | i | i | i | 1.2µM | 0.83µM | i
CCCCCCCCCCCCCCCC[n+]1ccc(C(N)=O)cc1 | i | i | i | ? | i | i
CC[C@]12c3[nH]c4ccc(OC)cc4c3CCN1C(=O)C(CC(=O)NCc1ccco1)C[C@@H]2C(=O)N1CCN(C(=O)c2ccco2)CC1 (stereo partly drawn) | i | nt | nt | nt | nt | i
COc1ccc(NC(=O)Cc2ccccc2F)cc1S(=O)(=O)N1CCCCC1 | i | i | i | ? | ? | i
COc1cc(/C=C2/CCc3ccccc3C2=O)cc(OC)c1OC | i | i | i | ? | ? | i
OCC1OC([S-])[C@H](O)C(O)C1O.[Au+] (stereo partly drawn) | nt | nt | nt | i | 4.8µM | nt
O=C(/C=C/c1ccco1)Nc1cccc(C(=O)Nc2ccccc2C(=O)O)c1 | i | 4µM | i | i | i | i
COc1cc(NC(=O)CC2NCCNC2=O)cc(OC)c1 (stereo not drawn) | i | i | i | ? | i | i
COc1ccc(C(=O)N2CCc3cc(OC)c(OC)cc3C2COc2ccc3c(C)cc(=O)oc3c2)c(OC)c1 (stereo not drawn) | nt | i | i | nt | nt | nt
COc1ccc(NC(=O)CCn2c(-c3ccc(F)cc3)cc(C(C)=O)c2C)c(OC)c1 | nt | i | i | nt | nt | nt
O=c1[nH]c(SCc2c(F)cccc2Cl)nc2c1CCC2 | nt | i | i | nt | nt | nt
COCC(=O)Nc1nc2n(n1)C(c1ccc(Cl)cc1)CC(c1ccc(OC)cc1)N2 (stereo not drawn) | i | 25µM | ? | nt | i | i
CN1CCN(c2nc(Nc3cccc(C(F)(F)F)c3)nc(N3CCOCC3)n2)CC1 | i | i | i | 2.1µM | i | i
CN1C(=O)/C(=C/c2ccccc2Cl)Sc2ccc(C(=O)NCc3cccnc3)cc21 | i | i | i | ? | i | i
CCOC(=O)CSc1nc2ccccc2n2cnnc12 | i | 50.1µM | i | i | i | i
O=C(CCCl)N(Cc1nc2ccccc2c(=O)[nH]1)Cc1cccs1 | i | i | i | i | i | i
CCCCn1c2nc3ccccc3nc2c2c(=O)n(C(C)CC)cnc21 (stereo not drawn) | i | i | i | i | i | i
Cc1ccccc1N(CC(=O)NCCSc1ccccn1)S(=O)(=O)c1ccccc1 | i | i | i | ? | 10.4µM | i
Cc1ccc(NC(=S)Nc2ccc(S(=O)(=O)N3CCOCC3)cc2)cc1S(=O)(=O)N1CCOCC1 | i | 16µM | i | i | i | i
OCCC1CN(Cc2cccnc2)CCN1CCc1ccccc1 (stereo not drawn) | i | i | i | i | 9.3µM | i
CN(C)c1oc(/C=C/c2ccc(F)cc2)nc1C#N | nt | i | i | nt | nt | nt
O=C(COC(=O)/C=C/c1ccco1)NCc1ccc(Cl)cc1Cl | i | nt | nt | nt | nt | i
CCN1CCN(Cc2cc(=O)oc3ccc(C)cc23)CC1 | i | i | i | i | i | i
CCc1nc(OCc2ccco2)c2sc3nc4c(cc3c2n1)COC(C)(C)C4 | i | 10µM | i | i | nt | i
Cc1cccc(Nc2cc(Cl)nc(SCC(=O)O)n2)c1C | nt | nt | nt | i | ? | nt
SMILES | SARS PLP yeast | Sm TGR block | AmpC detergent | Pf growth 48h | Pf growth 96h | AmpC inh no detg
Cc1ccc(C(=O)N/C(=C\c2sccc2C)C(=O)NCc2ccco2)cc1 | i | i | i | i | 3.3µM | i
O=C(COC(=O)CCC(=O)c1cccs1)Nc1ccccc1C(F)(F)F | i | nt | nt | nt | nt | i
Cc1cc(N2CCN(c3ccccc3)CC2)n2c(n1)nc1ccccc12 | i | i | i | 5.9µM | ? | i
CCN1C(=O)/C(=C/C=C2\N(CC)c3cc(S(=O)(=O)N(C)C)ccc3N2c2ccccc2)SC1=S | i | i | i | ? | 13µM | i
O=S(=O)(c1ccc(F)cc1)N1CCC(c2nc3ccccc3[nH]2)CC1 | i | i | i | ? | i | i
CCc1ccc(N2C(=O)CS(=O)(=O)C23C(=O)N(Cc2ccccc2F)c2ccccc23)cc1 (stereo not drawn) | nt | i | i | nt | nt | nt
COc1cc(C(=O)NCCCN2CCCC2=O)cc(Br)c1OCc1ccccc1 | i | i | i | 9.3µM | ? | i
Cn1ncc(Cl)c1C(=O)Nc1cccc(Cl)c1 | i | 45µM | ? | i | i | i
Cc1ccc(C(C)(C)C)cc1S(=O)(=O)N1CCC(C(=O)N2CCN(c3ccc(O)cc3)CC2)CC1 | i | i | i | 3.7µM | 10µM | i
O=C(Nc1cccc(Cl)c1Cl)c1ccc2c(c1)N(Cc1cccc(Cl)c1)C(=O)c1ccccc1S2(=O)=O | nt | i | i | nt | nt | nt
Cn1c(SCC(=O)c2ccccc2)nnc1-c1ccco1 | i | ? | i | i | 15µM | i
CCCc1[nH]n(-c2ccc([N+](=O)[O-])cc2)c(=O)c1C=NCCCn1ccnc1 | i | i | i | 13.1µM | i | i
Cc1cc(N2CCN(c3ccccc3)CC2)n2cc(-c3ccccc3)nc2n1 | i | i | i | ? | 7.4µM | i
CC(C)(C)OC(=O)N1CCC(c2c(C(=O)NCCN3CCOCC3)cnn2-c2ccc(F)cc2F)CC1 | nt | i | i | nt | nt | nt
COc1ccc(OCCOc2ccc(S(=O)(=O)N3CCCC3)cc2C(N)=O)cc1 | i | i | i | i | 3.7µM | i
CCCCCCC(=O)N1CCC(c2nc3c(nnn3Cc3ccccc3Cl)c(=O)[nH]2)CC1 | i | i | i | 13.1µM | ? | i
COC(=O)C1=C(C)OC(N)=C(C#N)C1c1ccccc1F (stereo not drawn) | i | i | ? | i | i | i
CCOC(=O)C1=C(C)NC(=S)N(C(C)=O)C1c1ccc(OC)c(OC)c1 (stereo not drawn) | i | i | i | i | i | i
COc1ccc(NC(=O)CCS(=O)(=O)c2ccccc2)c(OC)c1 | i | i | ? | i | i | i
O=C(Nc1cccc(C(F)(F)F)c1)C1CCN(S(=O)(=O)c2ccc(N3CCCC3=O)cc2)CC1 | i | i | i | ? | 13.1µM | i
O=C(O)c1cc(Cl)ccc1-c1ccc(/C=C/c2cc(C(F)(F)F)[nH]c(=O)n2)o1 | i | ? | i | i | 9.3µM | i
CC(=O)c1cccc(NCC(=O)Nc2cccc(S(=O)(=O)N3CCCCC3)c2)c1 | nt | i | i | ? | ? | i
COc1ccccc1N1CCN(C(=O)c2cc(-c3ccccc3)on2)CC1 | i | i | i | i | i | i
Cc1c(Cl)cccc1NC(=O)CNC(=O)CCS(=O)(=O)c1ccc(F)cc1 | i | 44.7µM | i | i | ? | i
COC(=O)CN1C(CN2CCOCC2)=Nc2ccc(Br)cc2C1c1ccccc1 (stereo not drawn) | i | i | i | ? | ? | i
CC1Cc2ccccc2N1C(=O)CSc1nnc(Cc2ccccc2)n1CCc1ccccc1 (stereo not drawn) | i | i | ? | nt | ? | i
COc1cccc(C2C(C(=O)Nc3ccccc3)=C(C)N=c3s/c(=C/c4ccc(OCC(=O)O)cc4)c(=O)n32)c1 (stereo not drawn) | i | i | i | 7.4µM | 1.2µM | i
CCOc1ccc(Cn2nnc(-c3ccc(S(C)(=O)=O)cc3)n2)cc1OCC | i | i | i | ? | 0.93µM | i
CCN(CC)S(=O)(=O)c1ccc2nc(CCl)[nH]c2c1 | i | 40µM | i | i | i | i

Screening data as filed in PubChem BioAssay.
